Measured values: PubChem BioAssay (EPA / NIEHS)
Inconclusive results are not listed. More than one record can exist for a structure, and the calls need not agree. The source made the active and inactive calls. The calls were made as follows, unless noted: active = hit-call score of the fitted dose curve at least 0.9, where 1 is the maximum; inactive = score below 0.9.

Columns and labels:
[1] = read-out: Urokinase-type plasminogen activator receptor (uPAR), PLAUR (gene 5329); experiment: BSK_4H_uPAR: BioMAP Diversity Plus: 4H Assay for Urokinase-type plasminogen activator receptor (uPAR) Biomarker Activity (AID 2283030); conditions: primary human endothelial cells (HUVEC); actives raise or lower the signal
Method in brief: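 Primary human umbilical vein endothelial cells were exposed to chemical for 24 h before cell-surface uPAR was quantified by ELISA. Activity was fitted bidirectionally against the DMSO negative control baseline.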

[2] = read-out: Plasminogen activator inhibitor-1 (PAI1), SERPINE1 (gene 5054); experiment: BSK_BE3C_PAI1: BioMAP Diversity Plus: BE3C Assay for Plasminogen activator inhibitor-1 (PAI1) Biomarker Activity (AID 2283037); conditions: primary human bronchial epithelial cells; actives raise or lower the signal
Method in brief: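 Human primary bronchial epithelial cells were exposed to chemical for 24 h, then PAI-1 was quantified by ELISA. Activity was fitted bidirectionally relative to the DMSO negative control baseline.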

[3] = read-out: urokinase plasminogen activator (uPA), PLAU (gene 5328); experiment: BSK_BE3C_uPA: BioMAP Diversity Plus: BE3C Assay for urokinase plasminogen activator (uPA) Biomarker Activity (AID 2283038); conditions: primary human bronchial epithelial cells; actives raise or lower the signal
Method in brief: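 Human primary bronchial epithelial cells were exposed to chemical for 24 h, then uPA levels were measured by ELISA. Responses were fitted bidirectionally against DMSO as negative control and baseline. Parallel SRB staining of total protein gauged overt cytotoxicity.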

[4] = read-out: Tissue plasminogen activator (tPA), PLAT (gene 5327); experiment: BSK_BE3C_tPA: BioMAP Diversity Plus: BE3C Assay for Tissue plasminogen activator (tPA) Biomarker Activity (AID 2283041); conditions: primary human bronchial epithelial cells; actives raise or lower the signal
Method in brief: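 Human primary bronchial epithelial cells were dosed with chemical and tPA biomarker levels measured by ELISA 24 hours later. Activity was fitted bidirectionally against DMSO as negative control and baseline.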

[5] = read-out: Low-density lipoprotein receptor (LDLR), LDLR (gene 3949); experiment: BSK_CASM3C_LDLR: BioMAP Diversity Plus: CASM3C Assay for Low-density lipoprotein receptor (LDLR) Biomarker Activity (AID 2283045); conditions: primary human coronary artery smooth muscle cells; actives raise or lower the signal;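 also: LDLR protein level on the cell surface quantified by ELISA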
[6] = read-out: serum amyloid A (SAA), SAA1 (gene 6288); experiment: BSK_CASM3C_SAA: BioMAP Diversity Plus: CASM3C Assay for serum amyloid A (SAA) Biomarker Activity (AID 2283049); conditions: primary human coronary artery smooth muscle cells; actives raise or lower the signal;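 also: SAA protein level quantified by ELISA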
[7] = read-out: Thrombomodulin, THBD (gene 7056); experiment: BSK_CASM3C_Thrombomodulin: BioMAP Diversity Plus: CASM3C Assay for Thrombomodulin Biomarker Activity (AID 2283051); conditions: primary human coronary artery smooth muscle cells; actives raise or lower the signal;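 also: thrombomodulin protein level measured by ELISA 24 h after dosing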
[8] = read-out: Collagen III, COL3A1 (gene 1281); experiment: BSK_hDFCGF_CollagenIII: BioMAP Diversity Plus: hDFCGF Assay for Collagen III Biomarker Activity (AID 2283056); conditions: primary human foreskin fibroblasts; actives raise or lower the signal
Method in brief: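 Human foreskin primary fibroblasts were exposed to test chemicals for 24 h, after which collagen III was quantified by ELISA. Activity was fitted bidirectionally against DMSO as negative control and baseline.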

[9] = read-out: Interleukin-1 alpha (IL1a), IL1A (gene 3552); experiment: BSK_KF3CT_IL1a: BioMAP Diversity Plus: KF3CT Assay for Interleukin-1 alpha (IL1a) Biomarker Activity (AID 2283070); conditions: primary human keratinocytes with fibroblasts; actives raise or lower the signal
Method in brief: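 Human keratinocyte plus foreskin fibroblast primary co-culture, sampled 24 h after chemical dosing. IL-1a measured by ELISA; responses fitted bidirectionally against DMSO baseline (negative control), so gain or loss of signal both count.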

[10] = read-out: Transforming growth factor beta 1 (TGFb1), TGFB1 (gene 7040); experiment: BSK_KF3CT_TGFb1: BioMAP Diversity Plus: KF3CT Assay for Transforming growth factor beta 1 (TGFb1) Biomarker Activity (AID 2283072); conditions: primary human keratinocytes with fibroblasts; actives raise or lower the signal
Method in brief: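 Human keratinocyte plus foreskin fibroblast primary co-culture, dosed with chemical for 24 h. TGF-b1 quantified by ELISA. Activity fitted bidirectionally against DMSO negative control as baseline.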

[11] = read-out: C-C motif chemokine 2 (Homo sapiens) (UniProt P13500); experiment: BSK_KF3CT_MCP1: BioMAP Diversity Plus: KF3CT Assay for Monocyte Chemoattractant Protein 1 (MCP1/CCL2) Biomarker Activity (AID 2283073); conditions: primary human keratinocytes with fibroblasts; actives raise or lower the signal
Method in brief: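 Human keratinocyte plus foreskin fibroblast primary co-culture exposed to chemical for 24 h. MCP-1 levels measured by ELISA. Bidirectional curve fitting relative to DMSO negative control as baseline.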

[12] = read-out: Matrix Metallopeptidase 9 (MMP9), MMP9 (gene 4318); experiment: BSK_KF3CT_MMP9: BioMAP Diversity Plus: KF3CT Assay for Matrix Metallopeptidase 9 (MMP9) Biomarker Activity (AID 2283074); conditions: primary human keratinocytes with fibroblasts; actives raise or lower the signal;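 as to AC50: MMP9 protein level quantified by ELISA in the co-culture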
Method in brief: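 Keratinocyte plus foreskin fibroblast human primary skin co-culture was dosed with chemical and MMP-9 was quantified by ELISA 24 h later. Bidirectional curve fitting used DMSO as negative control and activity baseline.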

[13] = read-out: E-selectin (Homo sapiens) (UniProt P16581); experiment: BSK_LPS_Eselectin: BioMAP Diversity Plus: LPS Assay for Eselectin Biomarker Activity (AID 2283077); conditions: primary human HUVEC with PBMC; actives raise or lower the signal
Method in brief: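 Human umbilical vein endothelial cells co-cultured with peripheral blood mononuclear cells under LPS stimulation; E-selectin measured by ELISA 24 h after chemical dosing. Activity fitted bidirectionally against DMSO as negative control and baseline.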

[14] = read-out: Tumor necrosis factor (Homo sapiens) (UniProt P01375); experiment: BSK_LPS_TNFa: BioMAP Diversity Plus: LPS Assay for Tumour Necrosis Factor alpha (TNFa) Biomarker Activity (AID 2283085); conditions: primary human HUVEC with PBMC; actives raise or lower the signal;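 as to AC50: TNFa protein level quantified by ELISA in the co-culture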
Method in brief: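 Human umbilical vein endothelial cells co-cultured with PBMC were exposed to test chemical and TNFa measured by ELISA 24 h after dosing. Bidirectional curve fitting was done relative to DMSO as negative control and baseline.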

[15] = BSK_SAg_PBMCCytotoxicity: PBMC Cytotoxicity Assessment in the BioMAP Diversity Plus: SAg Assay (AID 2283093); conditions: primary human HUVEC with PBMC;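 also: PBMC viability measured as Alamar Blue reduction fluorescence at 546/580 nm; fitted both ways against DMSO so a hit may be loss or gain of signal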;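 as to AC50: PBMC superantigen activated with SEB plus TSST-1 one hour after compound addition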
Method in brief: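 Human umbilical vein endothelial cells co-cultured with PBMC; PBMC (75,000/well) pre-treated with compound 1 h, then activated with SEB and TSST-1 (20 ng/mL final each) for 90 h. Alamar Blue added 6 h, fluorescence 546/580 nm; bidirectional fit versus DMSO.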

[16] = read-out: Interleukin 17A (IL17A), IL17A (gene 3605); experiment: BSK_BT_xIL17A: BioMAP Diversity Plus: BT Assay for Interleukin 17A (IL17A) Biomarker Activity (AID 2284229); conditions: primary human B cells with PBMC
Method in brief: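 B cells co-cultured with PBMC were exposed to test chemicals, and secreted IL-17A was quantified 24 h after dosing by Luminex xMAP bead immunoassay. Activity was fitted in the gain direction against DMSO as baseline.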

[17] = read-out: Interleukin 2 (IL2), IL2 (gene 3558); experiment: BSK_BT_xIL2: BioMAP Diversity Plus: BT Assay for Interleukin 2 (IL2) Biomarker Activity (AID 2284245); conditions: primary human B cells with PBMC
Method in brief: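 Human B cells co-cultured with PBMC, exposed to test chemical for 24 h. Secreted IL-2 quantified by Luminex xMAP bead immunoassay; activity fitted in the positive direction relative to DMSO vehicle baseline.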

[18] = read-out: Plasminogen activator inhibitor-1 (PAI1), SERPINE1 (gene 5054); experiment: BSK_MyoF_PAI1: BioMAP Diversity Plus: MyoF Assay for Plasminogen activator inhibitor-1 (PAI1) Biomarker Activity (AID 2284256); conditions: primary human lung fibroblasts
Method in brief: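 ELISA read-out of PAI-1 from primary human lung fibroblast cultures 24 h after dosing; gain-of-signal fit versus DMSO control.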

[19] = read-out: Matrix Metallopeptidase 1 (MMP1), MMP1 (gene 4312); experiment: BSK_MyoF_MMP1: BioMAP Diversity Plus: MyoF Assay for Matrix Metallopeptidase 1 (MMP1) Biomarker Activity (AID 2284268); conditions: primary human lung fibroblasts
Method in brief: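 ELISA readout of MMP1 in primary human lung fibroblast cultures, 24 h post-dosing. Gain of signal versus DMSO vehicle control defines activity. Parallel SRB staining (0.1% after 10% TCA fixation, 560 nm) flags overt cytotoxicity.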

[20] = target: human Tyrosine Protein Kinase Receptor Tie-2 (Tie2), TEK (gene 7010) (UniProt Q02763); experiment: NVS_ENZ_hTie2: NovaScreen (NVS) Enzymatic Assay for human Tyrosine Protein Kinase Receptor Tie-2 (Tie2) (AID 2283225; active = hit-call score of the fitted dose curve at least 0.9, where 1 is the maximum)
human Tyrosine Protein Kinase Receptor Tie-2 (Tie2), TEK (gene 7010), sequence (Q02763 whole entry, looked up): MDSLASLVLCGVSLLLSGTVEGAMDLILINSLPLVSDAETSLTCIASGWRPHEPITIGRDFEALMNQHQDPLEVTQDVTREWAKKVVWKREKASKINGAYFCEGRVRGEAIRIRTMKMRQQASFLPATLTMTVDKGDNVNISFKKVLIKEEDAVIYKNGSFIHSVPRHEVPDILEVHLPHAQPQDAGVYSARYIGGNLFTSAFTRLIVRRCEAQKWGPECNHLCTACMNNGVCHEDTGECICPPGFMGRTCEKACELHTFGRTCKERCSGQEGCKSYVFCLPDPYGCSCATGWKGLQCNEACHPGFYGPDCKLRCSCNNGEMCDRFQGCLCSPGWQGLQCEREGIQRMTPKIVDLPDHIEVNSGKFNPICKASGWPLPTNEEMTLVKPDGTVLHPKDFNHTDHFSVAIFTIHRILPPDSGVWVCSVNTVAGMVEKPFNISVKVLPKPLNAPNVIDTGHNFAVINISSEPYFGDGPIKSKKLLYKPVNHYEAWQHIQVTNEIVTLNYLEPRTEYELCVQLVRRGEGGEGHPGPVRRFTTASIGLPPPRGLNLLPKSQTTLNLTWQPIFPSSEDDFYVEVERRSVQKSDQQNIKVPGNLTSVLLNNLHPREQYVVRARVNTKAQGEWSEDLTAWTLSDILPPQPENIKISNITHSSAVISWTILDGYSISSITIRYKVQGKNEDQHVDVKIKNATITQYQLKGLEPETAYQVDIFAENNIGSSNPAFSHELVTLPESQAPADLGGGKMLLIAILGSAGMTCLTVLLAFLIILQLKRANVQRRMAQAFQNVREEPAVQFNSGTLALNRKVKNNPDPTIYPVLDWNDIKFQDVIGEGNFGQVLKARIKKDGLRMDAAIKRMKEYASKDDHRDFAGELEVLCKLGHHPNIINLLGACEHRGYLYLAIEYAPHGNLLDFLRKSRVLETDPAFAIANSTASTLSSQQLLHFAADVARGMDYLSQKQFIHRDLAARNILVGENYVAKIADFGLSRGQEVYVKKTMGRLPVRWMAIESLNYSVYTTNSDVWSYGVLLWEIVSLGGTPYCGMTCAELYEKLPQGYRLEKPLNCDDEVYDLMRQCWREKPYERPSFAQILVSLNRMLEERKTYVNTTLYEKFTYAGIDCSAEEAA
Method in brief: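 Recombinant human Tie2 kinase activity was read cell-free by fluorescence with electrophoretic mobility shift, 1 hour after dosing. The screen used 25 uM in duplicate, then concentration-response up to 50 uM. Signal loss was scored against DMSO.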

Measured: AC50

E-selectin (Homo sapiens), sequence (P16581 whole entry, looked up): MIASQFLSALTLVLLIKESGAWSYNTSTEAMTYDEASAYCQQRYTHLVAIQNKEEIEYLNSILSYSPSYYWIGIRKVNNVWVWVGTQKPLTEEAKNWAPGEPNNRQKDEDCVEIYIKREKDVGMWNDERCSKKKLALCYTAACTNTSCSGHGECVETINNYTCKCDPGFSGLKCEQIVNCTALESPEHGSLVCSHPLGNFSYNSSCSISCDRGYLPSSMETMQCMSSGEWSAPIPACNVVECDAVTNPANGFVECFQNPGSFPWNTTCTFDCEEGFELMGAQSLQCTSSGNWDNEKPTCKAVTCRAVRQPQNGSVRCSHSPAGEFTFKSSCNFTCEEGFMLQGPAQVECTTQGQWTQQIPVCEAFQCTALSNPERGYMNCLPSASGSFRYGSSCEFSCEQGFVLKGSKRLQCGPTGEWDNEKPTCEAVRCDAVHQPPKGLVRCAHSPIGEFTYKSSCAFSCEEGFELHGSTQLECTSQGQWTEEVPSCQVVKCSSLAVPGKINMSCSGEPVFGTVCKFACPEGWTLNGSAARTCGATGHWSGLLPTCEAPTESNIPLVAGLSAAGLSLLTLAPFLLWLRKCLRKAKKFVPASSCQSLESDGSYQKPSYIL
Tumor necrosis factor (Homo sapiens), sequence (P01375 whole entry, looked up): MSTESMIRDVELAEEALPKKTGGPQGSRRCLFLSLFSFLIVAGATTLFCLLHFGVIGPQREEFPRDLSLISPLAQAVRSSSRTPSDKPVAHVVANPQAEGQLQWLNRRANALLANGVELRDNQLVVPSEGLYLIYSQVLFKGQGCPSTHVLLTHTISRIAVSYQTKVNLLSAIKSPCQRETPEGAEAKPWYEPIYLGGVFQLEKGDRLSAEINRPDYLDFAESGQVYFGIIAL

CCCOC(=O)c1ccccc1C(=O)OCCC
inactive: [1] | [2] | [3] | [4] | [5] | [6] | [7] | [8] | [9] | [10] | [11] | [12] | [13] | [15] | [16] | [17] | [18] | [19]
active: [14] 20 µM

O=C(O)CCCc1ccc(N(CCCl)CCCl)cc1
inactive: [1] | [2] | [3] | [4] | [5] | [6] | [7] | [8] | [9] | [10] | [11] | [12] | [13] | [14] | [15] | [16] | [17] | [18] | [19]
active: [1] 0.687 µM | [2] 3.97 µM | [3] 8.11 µM | [4] 10.7 µM | [5] 20 µM | [6] 20 µM | [7] 5.06 µM | [8] 20 µM | [9] 12.3 µM | [10] 29.8 µM | [11] 30 µM | [12] 20 µM | [13] 20 µM | [14] 26.5 µM | [15] 20 µM | [16] 15 µM | [17] 35.5 µM | [18] 0.016 µM | [19] 30.6 µM

CC(C)(C)C(=O)CCl
active: [15] 9.22 µM | [18] 32.9 µM
inactive: [1] | [2] | [3] | [4] | [5] | [6] | [7] | [8] | [9] | [10] | [11] | [12] | [13] | [14] | [16] | [17] | [19]

CCC(C)c1cc([N+](=O)[O-])cc([N+](=O)[O-])c1OC(=O)C=C(C)C (stereo not given)
inactive: [7] | [19]
active: [1] 5.79 µM | [2] 11 µM | [3] 31.9 µM | [4] 6.13 µM | [5] 31.2 µM | [6] 20 µM | [8] 5.31 µM | [9] 22.8 µM | [10] 12.4 µM | [11] 36.7 µM | [12] 14.8 µM | [13] 13.3 µM | [14] 34.5 µM | [15] 28.2 µM | [16] 14.4 µM | [17] 30.9 µM | [18] 11.6 µM

O=[N+]([O-])C=Cc1ccccc1
inactive: [2] | [4] | [6] | [19]
active: [1] 5.14 µM | [3] 1.03 µM | [5] 25.7 µM | [7] 20 µM | [8] 33.1 µM | [9] 5.78 µM | [10] 3.05 µM | [11] 20 µM | [12] 3.08 µM | [13] 15.3 µM | [14] 9.91 µM | [15] 13 µM | [16] 5.44 µM | [17] 6.08 µM | [18] 12.3 µM

Clc1ccc(-c2ccccc2)cc1
active: [18] 0.121 µM
inactive: [1] | [2] | [3] | [4] | [5] | [6] | [7] | [8] | [9] | [10] | [11] | [12] | [13] | [14] | [15] | [16] | [17] | [19]

C=CCN(CC=C)C(=O)C(Cl)Cl
inactive: [1] | [2] | [3] | [4] | [5] | [6] | [7] | [8] | [9] | [10] | [11] | [12] | [13] | [14] | [15] | [16] | [17] | [18] | [19]

O=c1c2ccccc2c(=O)c2c1cc(Cl)c1[nH]c3c([nH]c12)c(Cl)cc1c(=O)c2ccccc2c(=O)c13
active: [7] 6 µM
inactive: [1] | [2] | [3] | [4] | [5] | [6] | [8] | [9] | [10] | [11] | [12] | [13] | [14] | [15] | [16] | [17] | [18] | [19]

CC(C)(c1ccc(O)cc1)c1ccc(O)cc1
inactive: [20]

Cc1nc(-c2ccc3c(c2)CCN(CCC2CCC(NC(=O)/C=C/c4ccc(F)cc4)CC2)CC3)no1 (stereo not given)
active: [20] 16.2 µM

N#CSCSc1nc2ccccc2s1
inactive: [20]

COCC(C)OCC(C)O (stereo not given)
inactive: [20]

NC(=NCCCCCCN=C(N)/N=C(\N)Nc1ccc(Cl)cc1)/N=C(\N)Nc1ccc(Cl)cc1
inactive: [20]

CN(C)c1ccc(N=NS(=O)(=O)O)cc1
inactive: [20]

CCCCCCCCCCCCCC[P+](CCCC)(CCCC)CCCC
active: [20] 15.3 µM

Nc1cccc2c(N)cccc12
inactive: [20]

CCCCCCCCCCCCc1ccccc1S(=O)(=O)O
active: [20] 9.14 µM
